Source: PubChem
KCNQ2 pot – enhances the rat KCNQ2 potassium channel. B-score at 10 µM. O88943. actives 0.54% (n = 310,000). CHO-K1 KCNQ2, FluxOR thallium flux fluorescence; hits give high values;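 active = fluorescence ratio B-score at least 3 SD of library B-scores, with initial fluorescence B-score within 3 of them, cut at about 5.3 in these data; same plate scores as AID 2156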;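 note: B-score of peak minus minimum over baseline fluorescence ratio after K+ and Tl+ stimulus; positive B-score means potentiation of KCNQ2 with more thallium influx and brighter signal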
KCNQ2 block – blocks the rat KCNQ2 potassium channel | O88943 | CHO-K1 KCNQ2, FluxOR thallium flux, 20 min; hits give low values | B-score at 10 µM | actives 1.1% (n = 310,000);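 active = fluorescence ratio B-score at most minus 3 library SDs, with starting brightness B-score within 2 library SDs, cut at about -5.5 in these data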
Kir21 conf inh – confirmation of mouse Kir2.1 potassium channel inhibitors | AID 2032 | Kir2.1-expressing cells, FluxOR thallium flux fluorescence; hits give low values | actives 41% (n = 2,300) | shares compounds with KCNQ2 pot | Tl flux remaining, % of negative control (hits give low values), % at 10 µM;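 active = Primary-screen hit whose thallium flux fell at least 3 control SD below untreated wells in both duplicates, with normal baseline fluorescence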
HEK293 ctr – parental HEK293 activity in Kir2.1 inhibitor counter-screen; AID 2105; FluxOR signal as % of negative control (100 = no effect), % at 10 µM; shares compounds with KCNQ2 pot; actives 19% (n = 2,300); parental HEK293 cells, FluxOR thallium flux fluorescence; 0% = unstimulated blank wells;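 active = dye signal at least 3 control SD above or below untreated wells in both duplicates, raw fluorescence within 3, either direction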;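 note: percent is based on the flux ratio of peak minus minimum fluorescence over baseline F0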
CHO-K1 ctr – alters thallium flux in parental CHO-K1 cells, KCNQ2 counter-screen; actives 43% (n = 1,200); shares compounds with KCNQ2 pot; activity increase over 3SD of controls, % at 10 µM; AID 2282; FluxOR thallium flux fluorescence; zero = vehicle mean+3SD, 100% = vehicle-minus-blank window;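 active = signal rise of at least 3 SD above the untreated control mean, in both duplicate wells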;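 note: counter screen of KCNQ2 potentiator hits so any rise reflects channel-independent effects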
KCNQ1 pot spec – tests whether KCNQ2 potentiators also act on human KCNQ1 | shares compounds with KCNQ2 pot | actives 28% (n = 1,200) | activation over 3SD threshold, % at 10 µM | CHO KCNQ1 stable, FluxOR thallium flux fluorescence; beyond 3SD, as % of vehicle-control signal | AID 2283;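 active = fluorescence ratio rise of at least 3 SD of vehicle wells above their mean, in both replicate wells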
KCNQ2 pot confirm – rat KCNQ2 channel potentiator confirmation; actives 68% (n = 1,200); shares compounds with KCNQ2 pot; CHO-KCNQ2 cells, FluxOR thallium flux fluorescence; potentiation, less the hit threshold, % at 10 µM;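 active = fluorescence ratio rising 3 SD or more over the vehicle control mean in both replicates, plus primary screen hit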;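 note: peak minus minimum thallium fluorescence divided by baseline after K/Tl stimulus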
Kir21 spec – tests whether KCNQ2 potentiators also affect mouse Kir2.1 | shares compounds with KCNQ2 pot | HEK293 Kir2.1, FluxOR thallium flux fluorescence | activity over 3SD threshold, % at 10 µM | actives 2% (n = 1,200);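 active = fluorescence ratio rise of at least 3 SD above the vehicle-control mean, seen in both replicates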
KCNQ2 W236L pot – KCNQ2 potentiators acting on retigabine-insensitive rat KCNQ2 W236L mutant; shares compounds with KCNQ2 pot; CHO KCNQ2-W236L, automated patch clamp current; current increase over 3SD of negative controls (%), hits give high values, % at 25 µM; actives 10% (n = 940); AID 2558;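 active = current increase at least 3 SD of the untreated controls above them in both duplicate recordings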
Target sequence (O88943 whole entry W236L, looked up): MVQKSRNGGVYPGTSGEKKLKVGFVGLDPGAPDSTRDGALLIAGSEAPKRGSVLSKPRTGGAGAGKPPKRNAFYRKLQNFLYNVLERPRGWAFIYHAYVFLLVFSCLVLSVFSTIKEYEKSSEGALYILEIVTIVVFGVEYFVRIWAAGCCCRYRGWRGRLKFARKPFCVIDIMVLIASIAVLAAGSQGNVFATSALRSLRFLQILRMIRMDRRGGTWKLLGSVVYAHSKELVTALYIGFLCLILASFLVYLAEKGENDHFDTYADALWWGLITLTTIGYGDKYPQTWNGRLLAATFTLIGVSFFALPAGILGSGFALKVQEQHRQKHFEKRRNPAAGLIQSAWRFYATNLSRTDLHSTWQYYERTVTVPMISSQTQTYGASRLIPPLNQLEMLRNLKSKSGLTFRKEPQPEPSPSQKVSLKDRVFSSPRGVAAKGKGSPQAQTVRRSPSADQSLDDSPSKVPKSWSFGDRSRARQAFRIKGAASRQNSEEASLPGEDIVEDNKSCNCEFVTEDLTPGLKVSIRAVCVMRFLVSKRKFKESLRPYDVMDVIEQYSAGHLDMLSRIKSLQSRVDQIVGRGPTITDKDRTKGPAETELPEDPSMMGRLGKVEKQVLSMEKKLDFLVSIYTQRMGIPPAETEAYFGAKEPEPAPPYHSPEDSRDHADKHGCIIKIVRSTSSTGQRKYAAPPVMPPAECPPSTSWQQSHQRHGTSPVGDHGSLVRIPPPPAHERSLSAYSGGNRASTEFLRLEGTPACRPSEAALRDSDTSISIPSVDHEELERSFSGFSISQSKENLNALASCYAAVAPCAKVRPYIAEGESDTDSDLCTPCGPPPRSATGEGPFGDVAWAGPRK
Numbers stand for hits; i = inactive; nt = no result shown. Rows were chosen to be rich in hits. Some 1.6% of all compounds tested hit in one or more screens of this group.

SMILES	KCNQ2 pot	KCNQ2 block	Kir21 conf inh	HEK293 ctr	others
COC(=O)CSc1nc2c(c(-c3ccco3)c1C#N)CCCC2	11.3	i	i	i	CHO-K1 ctr=7.8;KCNQ1 pot spec=i;KCNQ2 pot confirm=27.8;Kir21 spec=i;KCNQ2 W236L pot=i
Cc1cccc(NC(=S)NC(=O)c2ccc(Br)o2)c1C	8.4	i	i	148%	CHO-K1 ctr=47;KCNQ1 pot spec=i;KCNQ2 pot confirm=28;Kir21 spec=i;KCNQ2 W236L pot=i
Cc1nn(CC(=O)NCc2cc3ccccc3[nH]2)c(C)c1[N+](=O)[O-]	nt	i	nt	nt
COc1ccc(C[C@H]2CN3C(=NC[C@@H]3Cc3ccc(O)cc3)N2C[C@H](C)NC(=O)c2ccc(C)c(Br)c2)cc1	nt	i	48.0%	i
O=C(C1CCOCC1)N1CCCC(N2CCN(c3cccc(C(F)(F)F)c3)CC2)C1 (centres undefined)	nt	i	nt	nt
Cc1ccc(NC(=O)CCS(=O)(=O)c2ccc3c(c2)NC(=O)C(C)S3)nc1 (centres undefined)	nt	i	nt	nt
CCc1ccc(C(=O)Nn2c(C)nc3ccccc3c2=O)cc1	i	i	nt	nt
N#Cc1c(-c2cccs2)nc(SCc2ccc(Cl)cc2)[nH]c1=O	6.11	i	i	59.5%	CHO-K1 ctr=4.4;KCNQ1 pot spec=18.3;KCNQ2 pot confirm=15.4;Kir21 spec=i;KCNQ2 W236L pot=i
CCCc1nc2oc3c(Cl)ncnc3c2c2c1CCCC2	i	i	nt	nt
COc1ccccc1CNS(=O)(=O)c1c(C)nc2sccn2c1=O	i	i	nt	nt
O=C(Nc1cccc(OC(F)(F)F)c1)c1ccc(Br)o1	11	i	i	i	CHO-K1 ctr=12;KCNQ1 pot spec=i;KCNQ2 pot confirm=i;Kir21 spec=i;KCNQ2 W236L pot=22%
COc1ccccc1CNC(=O)Cn1cccc1C(=O)c1ccccc1	nt	i	nt	nt
CC(C)(C)OC(=O)NCCc1nnc(SCc2cccc(Cl)c2)o1	nt	i	26%	i
O=C(CC1CCCCC1)Nc1ncn[nH]1	i	i	nt	nt
O=C(CS(=O)CC(=O)N(CC(=O)NC1CCCC1)c1ccccc1F)Nc1ccc(F)cc1 (centres undefined)	i	i	nt	nt
CN(C)S(=O)(=O)c1ccc(-c2csc(N/N=C/c3ccc(O)cc3)n2)cc1	i	i	nt	nt
Cc1ccc(C(OCC(O)CNCc2ccc(F)cc2)c2ccccc2)cc1 (centres undefined)	nt	i	34%	i
Cc1ccccc1NC(=O)C(C)c1cccc(C(=O)c2ccccc2)c1 (centres undefined)	i	i	i	i	CHO-K1 ctr=117;KCNQ1 pot spec=13;KCNQ2 pot confirm=16;Kir21 spec=i;KCNQ2 W236L pot=i
CCc1cc2c(=O)n(CCC(C)C)c(=S)[nH]c2s1	17.1	i	i	371.0%	CHO-K1 ctr=14.1;KCNQ1 pot spec=i;KCNQ2 pot confirm=57.3;Kir21 spec=i;KCNQ2 W236L pot=i
COc1ccc(-c2cc(-c3cc(C)ccc3O)[nH]n2)cc1	i	i	nt	nt
O=C(Cn1ncc2c3ccccc3n(Cc3ccccc3)c2c1=O)N1CCN(c2ncccn2)CC1	i	i	nt	nt
O=C(CN1CCCc2ccccc21)NCc1ccc2c(c1)OCO2	nt	i	nt	nt
COc1ccc(C(=O)Nc2nnc(-c3ccc(F)cc3)s2)c(OC)c1	10.1	i	i	i	CHO-K1 ctr=i;KCNQ1 pot spec=19.3;KCNQ2 pot confirm=i;Kir21 spec=i
CCCCC(=O)Nc1c(C)cc(C)cc1Cl	12	i	i	i	CHO-K1 ctr=i;KCNQ1 pot spec=i;KCNQ2 pot confirm=53;Kir21 spec=i;KCNQ2 W236L pot=i
Cc1cc(/C=C2\C(=N)N3N=C(S(C)(=O)=O)SC3=NC2=O)c(C)n1Cc1ccccc1	i	i	nt	nt
SMILES	KCNQ2 pot	KCNQ2 block	Kir21 conf inh	HEK293 ctr	others
O=C(O)c1ccc2ncc(NC(=O)c3ccc(F)cc3)c(=O)n2c1	nt	i	nt	nt
COc1ccc(C2(O)CCN(CC(=O)Nc3nc(-c4ccccc4)cs3)CC2)cc1	nt	i	nt	nt
CCCCN(C(=O)CCn1c(=O)oc2ccccc21)c1ccccc1	nt	i	49%	i
Cc1ccc(/C=N/n2c(-c3cccs3)n[nH]c2=S)cc1	i	i	nt	nt
Cc1cc(C)c(OCC(=O)Nc2ccc(N3CCOCC3)cc2)c(Br)c1	nt	i	nt	nt
COc1ccc(CNC(=O)C2CCCN2C(=O)NCc2ccccc2)cc1 (centres undefined)	i	i	nt	nt
O=C(CCCn1c(=S)[nH]c2ccsc2c1=O)Nc1ccc2c(c1)OCCO2	nt	i	nt	nt
CCC1CN(C(=O)N2CCC(C(=O)NCCc3ccc(OC)cc3OC)CC2)c2ccccc2O1 (centres undefined)	nt	i	nt	nt
CC(=O)c1cc2c(cc1NS(=O)(=O)c1ccc(F)cc1)OCO2	nt	i	nt	nt
CN(C)c1ccc(Nc2nc(N)c3ccccc3n2)cc1	i	i	32%	i
O=S(=O)(Nc1ccc(Cc2ccncc2)cc1)c1cccs1	i	i	nt	nt
CN(C)CCC(=O)c1cccc(Br)c1	nt	i	nt	nt
CCOc1ccc(OCCOCCN2CCc3ccccc3C2)cc1	i	i	nt	nt
NC(=O)C1CCN(C(=O)c2cc3c(s2)CCCC3)CC1	nt	i	i	i
COc1ccc2c(c1)C(=NNc1ccc(C(=O)O)cc1)c1cc(OC)ccc1-2	7.55	i	i	i	CHO-K1 ctr=i;KCNQ1 pot spec=i;KCNQ2 pot confirm=i;Kir21 spec=i
CCc1cccc(OCC(O)Cn2c(N3CCCCC3)nc3c2c(=O)[nH]c(=O)n3C)c1 (centres undefined)	i	i	nt	nt
COc1ccc(OCC(=O)N2CCc3ccccc3C2)cc1	nt	i	nt	nt
O=C(/C=C/c1ccccc1)n1cnnc1SC/C=C/c1ccccc1	nt	i	i	i
CN(c1ccc(C(=O)N2CCN(Cc3ccccc3)CC2)cc1)S(=O)(=O)c1ccc(Cl)cc1	nt	i	nt	nt
Cc1c(NS(=O)(=O)c2cc(NC(=O)CCN3CCCC(C)C3)ccc2Cl)c(=O)n(-c2ccccc2)n1C (centres undefined)	nt	i	nt	nt
CCN(CC)C(=S)SCc1csc(CC(=O)Nc2ccccc2C)n1	nt	i	nt	nt
CC(C)(C)OC(=O)NCCc1nnc(SCc2ccc(Cl)cc2Cl)o1	i	-5.9	34%	i
CC(NC(=O)/C(C#N)=C/c1ccc(OCC(=O)O)cc1)c1ccccc1 (centres undefined)	nt	i	nt	nt
CCc1ccc(C(C)NC(=O)/C=C/c2ccc(Br)cc2)cc1 (centres undefined)	8.72	i	i	i	CHO-K1 ctr=i;KCNQ1 pot spec=i;KCNQ2 pot confirm=23.8;Kir21 spec=i;KCNQ2 W236L pot=i
Cc1ccc(S(=O)(=O)NC(C)(C)CN2CCCCC2)cc1	i	i	nt	nt
COc1ccc2c(c1)C(=O)Cc1ccccc1O2	nt	i	nt	nt
COc1cc(/C=C/c2ccc3cccc(O)c3n2)cc(Br)c1OC	nt	i	nt	nt
CCOc1ccc(NC(=O)CC2C(=O)N(CC)C(=S)N2NC(=O)c2ccncc2)cc1 (centres undefined)	nt	i	nt	nt
